Measured values taken from PubChem BioAssay (NCI).
Several values for one entry are separate records, joined by “and”; a condition that tells them apart may be missing. Equal entries are not always repeated. The panel holds about 83,000 compounds, 20% with a hit somewhere; the sample as a whole holds those more often.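 Results are percent growth after 48 hours of single-concentration exposure. 100 means growth as in untreated cells, lower positive values show inhibition; negative values down to -100 show cell death.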 Activity calls are given as the source filed them. How the source made its calls: active means growth percent below 10; inactive means the rest.

Assays:
Experiment in all cases: NCI-60 one-dose screen, 48 h (100 = growth as untreated, 0 = no growth, -100 = all killed)
Conditions in all cases: 10 µM
T-47D breast = system: T-47D breast
BT-549 breast = system: BT-549 breast
MDA-MB-435 melanoma = system: MDA-MB-435 melanoma
SW-620 colon = system: SW-620 colon
MCF7 breast = system: MCF7 breast
HCT-116 colon = system: HCT-116 colon
HCC-2998 colon = system: HCC-2998 colon
KM12 colon = system: KM12 colon
MDA-MB-468 breast = system: MDA-MB-468 breast

| Structure (SMILES) | growth (T-47D breast) | growth (BT-549 breast) | growth (MDA-MB-435 melanoma) | growth (SW-620 colon) | growth (MCF7 breast) | growth (HCT-116 colon) | growth (HCC-2998 colon) | growth (KM12 colon) | growth (MDA-MB-468 breast) |
| --- | --- | --- | --- | --- | --- | --- | --- | --- | --- |
| O=c1[nH]c2ccccc2cc1CSc1ccc(Nc2nccc(-c3ccc(Cl)cc3)n2)cc1 | -10.3% (active) | -5.03% (active) | 9.58% (active) | 2.67% (active) | -5.81% (active) | -38.6% (active) | 14.6% (inactive) | 23% (inactive) | -67.5% (active) |
| CCOc1ccc(/C=N/NC(=O)Cn2nc(Cc3ccccc3)c3onc(C)c3c2=O)cc1 | 44.9% (inactive) | 6.06% (active) | 55.3% (inactive) | 43.3% (inactive) | 28.3% (inactive) | 10.3% (inactive) | 60.6% (inactive) | 66.4% (inactive) | -7.05% (active) |
| CCOC(=O)CNC(=O)CN(Cc1ccccc1)C(=O)[C@@]1(C)CCC[C@]2(C)[C@H]3CC4C(C(C)C)=C[C@]3(CC[C@H]21)[C@@H]1C(=O)CCC(=O)[C@H]41 | 52.2% (inactive) | 67.8% (inactive) | 70.6% (inactive) | 49.8% (inactive) | 13.1% (inactive) | 36.5% (inactive) | 37.8% (inactive) | 77.7% (inactive) | 3.12% (active) |
| O=C1NC(=NC2CCCCCC2)N/C1=C\c1ccc2ncoc2c1 | 18.9% (inactive) | 9.37% (active) | 37.8% (inactive) | 11.3% (inactive) | 13% (inactive) | 23.5% (inactive) | 68.8% (inactive) | 30% (inactive) | -3.48% (active) |
| O=C(N/C(=C1/OCCN1Cc1ccccc1)[P+](c1ccccc1)(c1ccccc1)c1ccccc1)c1ccccc1 | 11.2% (inactive) | -16.4% (active) | 18.5% (inactive) | 12.5% (inactive) | 1.56% (active) | 2.1% (active) | -10.8% (active) | -1.17% (active) | -30% (active) |
| COc1ccc(CCN2C(=O)/C(=C/c3csc(C#N)n3)SC2=S)cc1 | -5.27% (active) | -44.6% (active) | -23.6% (active) | -14.6% (active) | -0.841% (active) | -63.2% (active) | -32.8% (active) | -61.4% (active) | -67.2% (active) |
| N#Cc1c(Cl)nc(SCc2ccc(F)cc2)nc1-c1ccc(F)cc1 | 66.8% (inactive) | 95.4% (inactive) | 99.1% (inactive) | 98.6% (inactive) | 82.6% (inactive) | 81.5% (inactive) | 111% (inactive) | 91.6% (inactive) | 112% (inactive) |
| CC1(c2ccccc2)NC(=O)N(CC(=O)Nc2ccc(C(=O)/C=C/c3ccccc3)cc2)C1=O (configuration not stated) | 18.3% (inactive) | 36% (inactive) | -23% (active) | 32.4% (inactive) | -19.6% (active) | -65% (active) | -15.6% (active) | -73% (active) | -2.64% (active) |
| Cc1noc2c(Cc3ccc([N+](=O)[O-])cc3)nn(CC(=O)N/N=C/c3ccc(Cl)cc3)c(=O)c12 | 43.8% (inactive) | 56% (inactive) | 76.3% (inactive) | 68.2% (inactive) | 52.5% (inactive) | 21.7% (inactive) | 70.7% (inactive) | 69.7% (inactive) | 5.37% (active) |
| CN1C(=O)N(C)C2SC(N/N=C/c3ccccc3)=NC21 (configuration not stated) | 69.5% (inactive) | 58.7% (inactive) | -13.7% (active) | 38.3% (inactive) | 41% (inactive) | 51.5% (inactive) | 81.9% (inactive) | 46.7% (inactive) | 10% (active) |
| Cc1cc(=O)oc2cc(OCCCCOc3ccc(/C=C/C(=O)Nc4ccc(F)c(Cl)c4)cc3)ccc12 | 67.1% (inactive) | 93.2% (inactive) | 92.7% (inactive) | 96.9% (inactive) | 77.8% (inactive) | 87.6% (inactive) | 123% (inactive) | 91.3% (inactive) | 120% (inactive) |
| O=C1CCC(N2Cc3c(C#CCCCNC(=O)c4ccc(NC(=O)[C@@H]5NC6(CCCCC6)[C@@]6(C(=O)Nc7cc(Cl)ccc76)[C@H]5c5cccc(Cl)c5F)cc4)cccc3C2=O)C(=O)N1 (some centres not stated) | 38.4% (inactive) | 32.5% (inactive) | 61.6% (inactive) | 84.7% (inactive) | 5.5% (active) | 12.6% (inactive) | 58.6% (inactive) | 49.2% (inactive) | 39.3% (inactive) |
| CO[C@H]1CSS[C@@H]1Cn1nc(-c2ccc(Oc3ccccc3)cc2)c2c(N)ncnc21 | 2.61% (active) | 4.49% (active) | -46.5% (active) | 66.4% (inactive) | 10.2% (inactive) | 7.35% (active) | 14% (inactive) | 17.5% (inactive) | -21.2% (active) |
| C#CCNC(=O)CCC(=O)OC[C@]12CC[C@@H](C(=C)C)[C@@H]1C1CC[C@@H]3[C@@]4(C)CCCNC(C)(C)[C@@H]4CC[C@@]3(C)[C@]1(C)CC2 (some centres not stated) | 10.9% (inactive) | 11% (inactive) | -32.2% (active) | -92.3% (active) | -65.7% (active) | -60.3% (active) | -99.1% (active) | 6.5% (active) | -94.9% (active) |
| Cc1ccc(-c2cc(-c3cc4ccccc4nc3Cl)[nH]c(=S)n2)cc1 | 57.3% (inactive) | 7.67% (active) | -1.81% (active) | 78.4% (inactive) | 47.5% (inactive) | 64.5% (inactive) | 77.3% (inactive) | 61.6% (inactive) | 11.7% (inactive) |
| COc1ccc(C(=O)CSc2nnc(-c3c[nH]c4ccccc34)n2-c2ccccc2)cc1 | 56.7% (inactive) | 24.7% (inactive) | 69.1% (inactive) | 86.3% (inactive) | 45.6% (inactive) | 52.5% (inactive) | 77.8% (inactive) | 88.1% (inactive) | 59.8% (inactive) |
| COc1ccc2[nH]c(O)c(N=NC(=O)COc3ccc(NC(=O)Nc4ccc(Cl)c(Cl)c4)cc3)c2c1 | -72.1% (active) | -20.6% (active) | -88.8% (active) | 3.28% (active) | -26% (active) | -42% (active) | -67.4% (active) | -31% (active) | -57.8% (active) |
| CN(C)c1ccc(/C=C/c2nc3ccccc3c(=O)n2CC(=O)Nc2ccc(Cl)cc2)cc1 | 75.1% (inactive) | 26.6% (inactive) | 68.8% (inactive) | 61.9% (inactive) | 27.9% (inactive) | 56.8% (inactive) | 68% (inactive) | 55.1% (inactive) | 31.3% (inactive) |
| CN1CCCN(Cc2ccc(C(=O)Nc3cccc(Nc4ccc5c(O)cccc5n4)c3)cc2C(F)(F)F)CC1 | -27.7% (active) | -75.2% (active) | -96.5% (active) | -92.7% (active) | -96.5% (active) | -67.4% (active) | -85.3% (active) | -11% (active) | -94.5% (active) |
| Cc1noc2c(Cc3ccccc3)nn(CC(=O)N/N=C/c3ccc(Br)cc3)c(=O)c12 | 8.11% (active) | 87.2% (inactive) | 70.2% (inactive) | 54.6% (inactive) | 45.4% (inactive) | 24.7% (inactive) | 85.3% (inactive) | 73.8% (inactive) | 78.1% (inactive) |
| O=C(Nc1ccc(OCC(=O)c2ccccc2)cc1)Nc1ccc(Cl)c(C(F)(F)F)c1 | 3.26% (active) | 33.7% (inactive) | -25.4% (active) | 32% (inactive) | 35% (inactive) | 29.6% (inactive) | 28.6% (inactive) | 1.99% (active) | -5.5% (active) |
| CC[C@]12C=CCN3CC[C@@]4(c5cc(C#CCNc6ccc(C)c(Nc7nccc(-c8cccnc8)n7)c6)c(OC)cc5N(C)[C@H]4[C@@](O)(C(=O)OC)[C@@H]1OC(C)=O)C32 (some centres not stated) | 45.5% (inactive) | -3.24% (active) | 34% (inactive) | 50% (inactive) | 21.7% (inactive) | 27.2% (inactive) | 41.2% (inactive) | 44.9% (inactive) | 1.75% (active) |
| CC(=O)c1ccc(Nc2nc(SC(C)C)nc(-c3ccccc3)c2C#N)cc1 | 58.7% (inactive) | 90.7% (inactive) | 47.4% (inactive) | 34.9% (inactive) | 26.4% (inactive) | 8.81% (active) | 70.2% (inactive) | 82.2% (inactive) | 131% (inactive) and -1.07% (active) |
| COc1ccc(C2NC(=S)NC(C)=C2C(=O)OC(C)C)cc1OC (configuration not stated) | 91.1% (inactive) | 103% (inactive) | 104% (inactive) | 103% (inactive) | 108% (inactive) | 99.3% (inactive) | 114% (inactive) | 103% (inactive) | 98.9% (inactive) |
| Cc1ccc2nc(-c3ccc(-c4nnc(SCC(=O)Nc5ccc(Cl)cc5)o4)cc3)[nH]c2c1 | 65.1% (inactive) | 65.9% (inactive) | 49.1% (inactive) | 3.49% (active) | -16.1% (active) | 9.37% (active) | 67.5% (inactive) | 50.8% (inactive) | 46.8% (inactive) |
| Cc1noc2c(Cc3ccccc3)nn(CC(=O)N/N=C/c3ccc(Cl)cc3)c(=O)c12 | 9.05% (active) | 89.4% (inactive) | 75.8% (inactive) | 51.7% (inactive) | 51.9% (inactive) | 26.4% (inactive) | 79.7% (inactive) | 72.6% (inactive) | 81% (inactive) |
| COc1ccc(CN2[C@H](C(=O)NCCCCCCC(=O)NO)Cc3c([nH]c4ccccc34)[C@H]2C2CC2)cc1 | -10.3% (active) | 25.5% (inactive) | -49.1% (active) | -68.1% (active) | 6.39% (active) | 2.09% (active) | -36.7% (active) | 12.5% (inactive) | 4.06% (active) |
| CN1C(=O)/C(=C/c2nccs2)SC1=S | 45.9% (inactive) | 90.2% (inactive) | 83.9% (inactive) | 92.5% (inactive) | 38.2% (inactive) | 85.2% (inactive) | 113% (inactive) | 90.2% (inactive) | 65.3% (inactive) |
